{"source": "PubChem BioAssay (NCI)", "note": "Values joined by “and” are separate entries in the source; they are usually repeats but may differ in a detail not shown here. Identical values can stand only once. Compounds without any hit were thinned out: in the full panel of roughly 83,000, 20% have a hit.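 Step 1: grow cells in 96-well plates. Step 2: add test compound at a single concentration. Step 3: incubate 48 h. Step 4: record percent growth.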 Active and inactive are the calls of the source. The calls were made as follows: active = growth percent below 10; inactive = the rest.", "data": [{"tested_on": "HOP-92 NSCLC", "test": "NCI-60 one-dose screen, 48 h (100 = growth as untreated, 0 = no growth, -100 = all killed)", "settings": "10 µM unless noted", "values": [{"molecule": "ON=C1CCCCCCCC1", "growth": "105% (inactive) and 102% (inactive)"}, {"molecule": "CCOC(=O)N(O)c1ccc(/C=C/c2ccccc2)cc1", "growth": "67.4% (inactive)"}, {"molecule": "O=S(=O)(O)c1ccc(N=Nc2ccc(N=Nc3cccc4ccccc34)c(S(=O)(=O)O)c2)cc1", "growth": "83.4% (inactive)"}, {"molecule": "COc1ccc(-c2nn3c(-c4cc(F)c(Cl)cc4Cl)nnc3s2)cc1", "growth": "37.6% (inactive)"}, {"molecule": "CCc1c2c(nc3ccc(OCc4ccc(B5OC(C)(C)C(C)(C)O5)cc4)cc13)-c1cc3c(c(=O)n1C2)COC(=O)[C@]3(O)CC", "growth": "-9.71% (active)"}, {"molecule": "O=C(O)c1ccccc1Cc1ccc(F)c2ccccc12", "growth": "74.6% (inactive)"}, {"molecule": "CCCCC1COc2cccc3c2N1C=C/C3=C\\C(=O)N(C)c1cccc(Cl)c1", "note": "(stereo not drawn)", "growth": "92% (inactive)"}, {"molecule": "COc1ccc(/C=C2\\COc3ccc(O)c(O)c3C2=O)c(OC)c1OC", "growth": "38.9% (inactive)"}, {"molecule": "CC12OC(CC(O)C1O)n1c3ccccc3c3c4c(c5c6ccccc6n2c5c31)C(=O)N(CCN1CCOCC1)C4=O", "note": "(stereo not drawn)", "growth": "19.6% (inactive)"}, {"molecule": "COc1ccc(/C=N/C2=C(C#N)C(c3ccccc3)c3c(ccc4ccccc34)O2)cc1", "note": "(stereo not drawn)", "growth": "53.9% (inactive)"}, {"molecule": "COc1ccc(-c2cc3cnc4ccccc4c3oc2=O)cc1", "growth": "73.5% (inactive)"}, {"molecule": "O=C(/C=C/c1ccc(F)cc1)Nc1ncc(Cc2ccc(F)cc2)s1", "growth": "71.5% (inactive)"}, {"molecule": "COc1cc(/C=C2\\CCC/C(=C\\c3cc(CN4CCCC4)c(O)c(OC)c3)C2=O)cc(CN2CCCC2)c1O", "growth": "10.5% (inactive)"}, {"molecule": "CN(C)CCCn1c2c(c3ccc(N4CCNCC4)cc3c1=O)C(=O)c1ccccc1-2", "growth": "18.4% (inactive)"}, {"molecule": "C=CCOc1ccc(/C=C2\\SC(=S)N(CCc3ccc(O)cc3)C2=O)cc1", "growth": "-2.76% (active)"}, {"molecule": "CCOC(=O)C1=C(C)N=C2SC=C(c3ccc(F)cc3)N2[C@H]1c1cn(-c2ccccc2)nc1-c1ccc(Cl)cc1", "growth": "61.6% (inactive)"}, {"molecule": "COc1ccc(/C=N/NC(=O)CN2CCN(c3cc4c(cc3F)c(=O)c(C(=O)O)cn4C3CC3)CC2)cc1O", "growth": "91.8% (inactive)"}, {"molecule": "COc1cccc(C2C(C#N)=C(N)Oc3cc(OCCCCCC[P+](c4ccccc4)(c4ccccc4)c4ccccc4)ccc32)c1", "note": "(stereo not drawn)", "growth": "-51.7% (active)"}, {"molecule": "Cc1nn(-c2nc(-c3cc4ccccc4oc3=O)cs2)c(C)c1N=Nc1ccccc1", "growth": "79.9% (inactive)"}, {"molecule": "Cn1cc2c(=O)nc3c(-c4nc5ccccc5[nH]4)n[nH]n3c2n1", "growth": "83.6% (inactive)"}, {"molecule": "O=C1c2cccc3cccc(c23)C(=O)N1N1C(=O)c2cccc3c(N4CCNCC4)ccc(c23)C1=O", "growth": "78.2% (inactive)"}, {"molecule": "Cc1nc2sc(C(=O)Nc3cccc4ncccc34)c(N)c2cc1C(C)O", "note": "(stereo not drawn)", "growth": "70.5% (inactive)"}, {"molecule": "CCOC(=O)c1nc2c3ccccc3cnn2c1C(=O)c1ccc(OC)cc1", "growth": "86.5% (inactive)"}, {"molecule": "O=C1/C(=C/c2ccccc2[N+](=O)[O-])Cc2ccccc21", "growth": "51.9% (inactive) and 77.4% (inactive)"}, {"molecule": "COc1cc(/C=C2/C=C(c3ccc(C(C)(C)C)cc3)N(CCc3ccc(S(N)(=O)=O)cc3)C2=O)cc(OC)c1OC", "growth": "23% (inactive)"}, {"molecule": "COC(=O)N/N=C/c1c[n+]([O-])c2ccccc2[n+]1[O-]", "growth": "96.5% (inactive)"}, {"molecule": "Cc1nc(-n2[nH]c(=O)ccc2=O)sc1N=Nc1ccccc1", "growth": "96.6% (inactive)"}, {"molecule": "CC1(Cc2ccccc2)CC2=C(C(=O)O1)C(c1ccccc1)NC(=O)N2", "note": "(stereo not drawn)", "growth": "77% (inactive)"}, {"molecule": "Cc1ccc(/C=C/c2c(C(=O)/C=C/c3ccccc3)c(C)nc3ccccc23)cc1", "growth": "89.4% (inactive)"}, {"molecule": "CC1=C2[C@@H](CC1)[C@]1(C)O[C@@](C3CC3)(C[C@H]1OC(=O)CO)[C@H]2OC(=O)/C=C/c1ccccc1", "growth": "82.2% (inactive)"}, {"molecule": "COc1ccc(S(=O)(=O)Nc2cc(Sc3cccc4cccnc34)c(O)c3ccccc23)cc1", "growth": "38.9% (inactive)"}, {"molecule": "CCN(CC)CCCN1C(=O)c2c(c(C)c3c(oc4cc(OC)ccc43)c2C)C1=O", "growth": "87.3% (inactive)"}, {"molecule": "CN1Cn2c(ccc2C(F)(F)F)C(=O)CS1(=O)=O", "growth": "102% (inactive)"}, {"molecule": "O=c1cc(N/N=C/c2ccc(F)cc2)c2cc(Cl)ccc2[nH]1", "growth": "-48.3% (active)"}, {"molecule": "Cc1cccc(-c2nnc(SCC(=O)Nc3ncc(Cc4ccccc4)s3)n2N2C(=O)CSC2=S)c1", "growth": "8.49% (active)"}, {"molecule": "COc1ccc(/C(C)=C(\\c2ccc(OCCN3CCCCCC3)cc2)c2ccc(OC(=O)C3CCCCC3)cc2)cc1", "growth": "-88.9% (active)"}, {"molecule": "COc1ccc2c(c1)c(C(=O)c1nc(-c3cn(C)c4ccccc34)no1)cn2C", "growth": "110% (inactive)"}, {"molecule": "CCOC(=O)c1nnn(Cc2cc(=O)oc3c2ccc2ccccc23)c1C", "growth": "98.8% (inactive)"}]}]}
